Measurements: PubChem BioAssay AID588689 (Southern Research Specialized Biocontainment Screening …, 2011)
“And” between values parts separate entries of the source, which are not always exact repeats. Equal entries are not always repeated. Among all 340,000 compounds or so, about 1,000 (0.29%) were called active. No stated cut-off is given here; in the data, inconclusive means inhibition above about 29% without an active follow-up result; inactive means below that. The list is a sample of the results. Measured potencies and affinities stand elsewhere.

Biological target: Genome polyprotein (Dengue virus type 2 (strain 16681-PDK53)) (UniProt P29991)
Experiment: Dengue-2 NS5 methyltransferase inhibitors, primary screen, biochemical, confirmation dose response (AID 588689)
Conditions: Dengue-2 NS5 methyltransferase capping enzyme assay, at 25 µM, stronger effect = higher value
[1] = measured here: pilot screen replicate inhibition

Chain of Genome polyprotein (Dengue virus type 2 (strain 16681-PDK53)) (P29991 whole entry, looked up): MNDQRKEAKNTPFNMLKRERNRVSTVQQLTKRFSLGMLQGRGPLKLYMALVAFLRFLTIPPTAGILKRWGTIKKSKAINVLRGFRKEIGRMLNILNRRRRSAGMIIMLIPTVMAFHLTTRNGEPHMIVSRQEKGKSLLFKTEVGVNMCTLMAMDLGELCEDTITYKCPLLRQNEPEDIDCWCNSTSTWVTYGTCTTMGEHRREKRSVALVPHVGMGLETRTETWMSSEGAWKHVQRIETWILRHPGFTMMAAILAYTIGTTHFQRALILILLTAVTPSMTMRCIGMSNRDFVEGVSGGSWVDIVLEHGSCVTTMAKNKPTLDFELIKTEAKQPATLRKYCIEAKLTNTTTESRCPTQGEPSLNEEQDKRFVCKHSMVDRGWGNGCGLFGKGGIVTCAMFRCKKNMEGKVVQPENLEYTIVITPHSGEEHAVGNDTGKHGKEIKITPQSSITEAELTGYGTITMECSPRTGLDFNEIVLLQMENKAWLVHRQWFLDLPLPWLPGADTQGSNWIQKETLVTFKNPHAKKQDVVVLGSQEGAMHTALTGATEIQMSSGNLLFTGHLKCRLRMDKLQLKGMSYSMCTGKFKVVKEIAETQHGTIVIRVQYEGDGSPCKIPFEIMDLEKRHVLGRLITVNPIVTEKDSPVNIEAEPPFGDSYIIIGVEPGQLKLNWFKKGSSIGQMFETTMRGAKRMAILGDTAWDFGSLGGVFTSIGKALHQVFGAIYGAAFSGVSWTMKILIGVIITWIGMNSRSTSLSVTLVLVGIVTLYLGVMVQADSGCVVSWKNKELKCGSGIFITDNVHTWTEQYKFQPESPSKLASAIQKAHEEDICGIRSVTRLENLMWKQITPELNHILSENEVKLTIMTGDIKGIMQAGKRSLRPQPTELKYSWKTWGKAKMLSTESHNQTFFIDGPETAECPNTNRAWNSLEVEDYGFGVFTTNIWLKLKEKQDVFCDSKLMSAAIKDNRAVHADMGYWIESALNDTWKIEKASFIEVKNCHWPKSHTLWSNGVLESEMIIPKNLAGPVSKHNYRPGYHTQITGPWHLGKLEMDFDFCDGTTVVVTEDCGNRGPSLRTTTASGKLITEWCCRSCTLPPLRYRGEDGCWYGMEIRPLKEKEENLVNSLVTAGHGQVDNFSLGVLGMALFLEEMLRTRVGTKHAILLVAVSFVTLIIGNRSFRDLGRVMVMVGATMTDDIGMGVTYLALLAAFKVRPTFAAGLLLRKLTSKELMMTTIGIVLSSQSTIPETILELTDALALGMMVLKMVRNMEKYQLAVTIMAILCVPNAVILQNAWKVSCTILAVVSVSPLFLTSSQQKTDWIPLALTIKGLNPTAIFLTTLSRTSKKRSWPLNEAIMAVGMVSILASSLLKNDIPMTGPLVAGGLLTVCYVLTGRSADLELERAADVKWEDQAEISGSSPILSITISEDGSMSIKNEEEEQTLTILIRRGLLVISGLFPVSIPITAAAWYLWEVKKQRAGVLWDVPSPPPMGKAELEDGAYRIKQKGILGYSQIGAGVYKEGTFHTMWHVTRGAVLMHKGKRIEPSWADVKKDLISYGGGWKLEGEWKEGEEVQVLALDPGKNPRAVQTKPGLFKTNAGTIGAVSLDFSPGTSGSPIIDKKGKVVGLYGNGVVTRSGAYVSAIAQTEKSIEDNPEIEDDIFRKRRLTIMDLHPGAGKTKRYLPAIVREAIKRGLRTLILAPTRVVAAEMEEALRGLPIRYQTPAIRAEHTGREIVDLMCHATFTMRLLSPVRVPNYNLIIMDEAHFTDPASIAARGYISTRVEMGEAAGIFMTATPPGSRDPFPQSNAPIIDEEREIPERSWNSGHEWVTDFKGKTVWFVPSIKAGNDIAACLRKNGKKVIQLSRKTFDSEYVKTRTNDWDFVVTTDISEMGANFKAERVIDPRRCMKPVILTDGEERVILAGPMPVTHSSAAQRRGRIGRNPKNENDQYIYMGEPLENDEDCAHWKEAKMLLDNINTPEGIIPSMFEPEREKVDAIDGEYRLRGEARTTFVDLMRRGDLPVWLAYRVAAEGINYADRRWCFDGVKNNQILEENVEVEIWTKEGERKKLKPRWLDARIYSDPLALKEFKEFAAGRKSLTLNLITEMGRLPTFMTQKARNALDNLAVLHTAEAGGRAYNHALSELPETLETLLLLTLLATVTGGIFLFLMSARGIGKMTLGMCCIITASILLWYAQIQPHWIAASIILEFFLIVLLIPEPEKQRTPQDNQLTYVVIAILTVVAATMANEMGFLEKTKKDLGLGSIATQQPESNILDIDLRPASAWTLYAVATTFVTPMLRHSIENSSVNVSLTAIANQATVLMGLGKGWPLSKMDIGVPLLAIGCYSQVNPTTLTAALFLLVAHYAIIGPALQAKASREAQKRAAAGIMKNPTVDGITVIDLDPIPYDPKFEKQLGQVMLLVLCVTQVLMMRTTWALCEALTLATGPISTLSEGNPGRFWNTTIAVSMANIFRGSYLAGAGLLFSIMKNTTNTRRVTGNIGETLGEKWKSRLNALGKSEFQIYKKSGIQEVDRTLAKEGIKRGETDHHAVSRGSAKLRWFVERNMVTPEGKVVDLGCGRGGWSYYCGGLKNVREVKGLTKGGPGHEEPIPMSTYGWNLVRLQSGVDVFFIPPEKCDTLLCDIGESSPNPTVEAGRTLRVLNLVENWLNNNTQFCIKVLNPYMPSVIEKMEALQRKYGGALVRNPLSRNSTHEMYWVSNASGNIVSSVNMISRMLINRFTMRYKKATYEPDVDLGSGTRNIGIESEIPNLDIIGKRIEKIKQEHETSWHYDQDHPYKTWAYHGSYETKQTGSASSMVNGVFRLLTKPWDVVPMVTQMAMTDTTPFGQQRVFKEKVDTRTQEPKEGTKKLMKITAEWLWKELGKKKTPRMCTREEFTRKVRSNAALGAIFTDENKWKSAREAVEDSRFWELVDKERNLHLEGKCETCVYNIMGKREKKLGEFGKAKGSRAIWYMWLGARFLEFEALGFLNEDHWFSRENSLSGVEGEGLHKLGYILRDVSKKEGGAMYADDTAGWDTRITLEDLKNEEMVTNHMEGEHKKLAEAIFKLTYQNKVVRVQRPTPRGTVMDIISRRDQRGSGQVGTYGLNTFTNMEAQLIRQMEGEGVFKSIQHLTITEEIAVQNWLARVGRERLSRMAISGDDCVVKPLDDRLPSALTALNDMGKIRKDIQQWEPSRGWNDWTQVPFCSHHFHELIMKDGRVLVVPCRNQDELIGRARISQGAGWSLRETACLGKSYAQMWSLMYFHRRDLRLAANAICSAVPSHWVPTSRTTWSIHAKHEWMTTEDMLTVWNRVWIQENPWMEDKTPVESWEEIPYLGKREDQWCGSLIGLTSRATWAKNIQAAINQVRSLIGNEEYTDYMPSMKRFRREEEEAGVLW

| Structure (SMILES) | inhibition | inhibition [1] [%] |
| --- | --- | --- |
| CN(C)c1ccc(C=c2c3cc(O)ccc3n3c2cc(-c2ccccc2)[n+]3C)cc1 | 27.4% (inactive) | – |
| CN(C)c1ccc(C=c2c3ccccc3n3c2cc(-c2ccccc2)[n+]3C)cc1 | 16.6% (inactive) | – |
| COc1cc(C=c2c3ccccc3n3c2cc(-c2ccccc2)[n+]3C)cc(OC)c1OC | -32.8% (inactive) | – |
| C[n+]1c(-c2ccccc2)cc2c(=Cc3ccccc3)c3ccccc3n21 | -8.87% (inactive) | – |
| C=CCn1c(SCC#N)nc2ccccc2c1=O | 0.54% (inactive) | – |
| Cc1ccc(NC(=O)C(C)Sc2nnc(C)n2C)cc1 (stereo unspecified) | -10.5% (inactive) | -8.82 |
| Nc1ccc(N=Nc2ccc(O)cc2)c(N)n1 | -2.31% (inactive) | – |
| Oc1ccc(N=Nc2ccc3ccccc3c2)cc1 | -0.57% (inactive) | – |
| COc1ccc(NC(=O)C2CCCN(S(=O)(=O)c3ccc4[nH]c(=O)ccc4c3)C2)cc1OC (stereo unspecified) | -7.99% (inactive) | – |
| CCN(CC)CCN(Cc1cc2cc3c(cc2[nH]c1=O)OCO3)C(=S)NCCCOC | -4.77% (inactive) | – |
| Cc1[nH]c2ccccc2c1C1C(c2ccccc2)=NN=C(C(C)C)N1O (stereo unspecified) | -11.8% (inactive) | – |
| CCCN(CCC)S(=O)(=O)c1cccc(-c2csc(C)n2)c1 | -5.33% (inactive) | – |
| COc1cccc(CN(C)C(=O)C2CSC3(C)CCC(=O)N23)c1OC (stereo unspecified) | -4.42% (inactive) | – |
| COc1cc(/C=C2/NC(=O)N(Cc3ccccc3F)C2=O)ccc1Oc1ccc([N+](=O)[O-])cn1 | -0.72% (inactive) | – |
| COc1cc(/C=C2/NC(=O)N(Cc3ccccc3F)C2=O)cc(OC)c1O | 1.47% (inactive) | – |
| COc1ccc(Cl)cc1-c1nc(SCC(=O)N(C)C)n[nH]1 | -2.97% (inactive) | – |
| Cc1nc2sc(C(c3ccco3)N3CCc4ccccc4C3)c(O)n2n1 (stereo unspecified) | -4.07% (inactive) | – |
| CCCCNC(=O)c1onc(CSc2ccccc2C)c1C(=O)O | 7.73% (inactive) | – |
| CCCCNC(=O)c1onc(CSc2ccccc2CC)c1C(=O)O | 6.29% (inactive) | – |
| Cc1cccc(NC(=O)N(Cc2nc3ccccc3c(=O)[nH]2)C2CCCC2)c1 | -1.56% (inactive) | – |
| CN(C)S(=O)(=O)c1cccc(-n2sc3ccccc3c2=O)c1 | -48.9% (inactive) | – |
| O=C(O)c1cccc(-n2sc3ccccc3c2=O)c1 | -2.4% (inactive) | – |

| Structure (SMILES) | inhibition | inhibition [1] [%] |
| --- | --- | --- |
| CCOc1ccc(Br)cc1S(=O)(=O)Nc1cccc(S(=O)(=O)Nc2ccccc2C(=O)O)c1 | 11.4% (inactive) | – |
| Cc1ccc(S(=O)(=O)Nc2cccc(S(=O)(=O)Nc3ccccc3C(=O)O)c2)c(C)c1 | 17.5% (inactive) | – |
| CN(CCOc1ccccc1)C(=O)c1cc(S(=O)(=O)N2CCOCC2)ccc1Cl | -7.25% (inactive) | – |
| NS(=O)(=O)c1ccc(NC(=O)Cc2cccs2)cc1 | 0% (inactive) | – |
| O=c1[nH]c2cc([N+](=O)[O-])cc(Cl)c2c2ccccc12 | 5.75% (inactive) | – |
| CNC(=O)CN1C(=O)NC2(CCc3ccccc3C2)C1=O (stereo unspecified) | 0.74% (inactive) | – |
| COCC(C)n1c(SCC(=O)NC(=O)Cc2ccccc2)nc2ccccc2c1=O (stereo unspecified) | 1.46% (inactive) | – |
| CSc1nsc(SCC(=O)Nc2ccc(Cl)c(C(=O)O)c2)n1 | 8.31% (inactive) | – |
| O=C(CSc1n[nH]c(-c2ccncc2)n1)Nc1ccc(Cl)c(C(=O)O)c1 | 0.89% (inactive) | – |
| O=C(Cn1cnc([N+](=O)[O-])n1)N/N=C/c1cc(Cl)ccc1O | -13.5% (inactive) | – |
| NS(=O)(=O)c1ccc(NS(=O)(=O)c2ccc(NC(=O)C3CC3)cc2)cc1 | 15.1% (inactive) | – |
| Cc1csc(SCC(=O)Nc2ccc(F)cc2Cl)n1 | -8.4% (inactive) | – |
| O=C(Nc1ncccc1Cl)C(Sc1ccccc1)c1ccccc1 (stereo unspecified) | -1.88% (inactive) | -5.46 |
| CNC(=O)Oc1ccc2c(c1)[C@]1(C)CCN(C)[C@@H]1N2C | -1.49% (inactive) and -0.75% (inactive) | – |
| CNC(=O)Oc1ccc2c(c1)[C@]1(C)CCN(C)C1N2C (stereo partly specified) | 0% (inactive) | – |
| O=C(Nc1ccc(Cl)cc1)Nc1ccc2c(c1)N1CCN=C1S2 | -47.1% (inactive) | – |
| COC(=O)c1ccccc1NC(=O)CSc1nccn1C | 0.56% (inactive) | – |
| COc1cc(-c2ccc3sc(-c4ccsc4)c(C#CCO)c3c2)cc(OC)c1OC | 3.31% (inactive) | – |
| Cc1ccc(C2=C(O)c3ccccc3C(=O)C2=O)cc1 | 10.5% (inactive) | – |
| Cc1ccc(C2=C(O)C(=O)C(c3ccc(C)cc3)=C(O)C2=O)cc1 | 2.31% (inactive) | – |
| COc1ccc([N+](=O)[O-])cc1-c1[nH]c(-c2ccc(C(=O)O)cc2)nc1-c1ccccc1 | -2.87% (inactive) | – |
| CC(=O)Nc1ccc(S(=O)(=O)Nc2c(C)nn(-c3ccccc3)c2C)cc1 | -3.38% (inactive) | – |

| Structure (SMILES) | inhibition | inhibition [1] [%] |
| --- | --- | --- |
| COc1cc(NCc2ccccc2O)c2ncccc2c1 | -1.29% (inactive) | – |
| COc1cc(NC(=O)C2CCCCC2)c2ncccc2c1 | -4.93% (inactive) | – |
| CCN(CCCNC(=O)CNC(=O)c1nn(-c2ccc(OC)cc2OC)c(=O)c2ccccc12)c1cccc(C)c1 | -2.2% (inactive) | – |
| Cc1cccc(-n2ccnc2SCC(=O)Nc2cc(C)on2)c1 | -6.93% (inactive) | – |
| COc1ccc2[nH]c3c(c2c1)CCN1C(=O)C(CC(=O)NC(C)(C)C)C[C@H](C(=O)N(C(C)C)C(C)C)[C@@]31C (stereo partly specified) | -6.62% (inactive) | -4.89 |
| Cc1cc(NS(=O)(=O)c2ccc(NC(=O)CSc3nc4sc(C(=O)O)c(C)c4c(=O)[nH]3)cc2)no1 | 1.64% (inactive) | – |
| Cc1cc(C)nc(SCC(=O)Nc2ccc(S(=O)(=O)Nc3cc(C)on3)cc2)n1 | -0.67% (inactive) | – |
| O=C1C(=O)N(C/C=C/c2ccccc2)c2ccccc21 | -12.9% (inactive) | – |
| CC1(C)CC(=O)C(=Cc2cn(-c3ccccc3)nc2-c2ccc(Cl)cc2)C(=O)C1 | -1.09% (inactive) | – |
| CC1(C)CC(=O)C(=Cc2cn(-c3ccccc3)nc2-c2ccccc2)C(=O)C1 | 27.8% (inactive) | – |
| N#CCCn1cc(/C=N/O)c(-c2ccc(F)cc2)n1 | -2.03% (inactive) | – |
| CC1=NN(c2ccccc2)C(=O)/C1=C\c1cn(CCC#N)nc1-c1ccc(Cl)cc1 | 5.39% (inactive) | – |
| N#CCCn1cc(/C=C2\NC(=S)N(c3ccccc3)C2=O)c(-c2ccc(F)cc2)n1 | -8.84% (inactive) | – |
| CC1=NNC(=O)/C1=C\c1cn(-c2ccccc2)nc1-c1ccccc1 | 10.9% (inactive) | – |
| Cc1ccc(NC(=O)c2cc(-c3cc(Cl)ccc3O)n[nH]2)cc1C | -6.12% (inactive) | – |
| COc1cccc(N2CCN(C(=O)CNC(=O)c3sc4ccccc4c3Cl)CC2)c1 | -1.29% (inactive) | – |
| O=C1CN(C(=O)COC(=O)c2ccccc2NCc2ccco2)c2ccccc2N1 | -4.76% (inactive) | – |
| CCOC(=O)c1c(C)[nH]c(C(=O)OCC(=O)N(CC(C)C)C2CCS(=O)(=O)C2)c1C (stereo unspecified) | 4.1% (inactive) | – |
| Cc1c(N(C)C(=O)c2ccccc2F)c(=O)n(-c2ccccc2)n1C | 2.15% (inactive) | – |
| COc1cccc(C(NC(=O)c2ccccc2F)NC(=O)c2ccccc2F)c1 | -5.64% (inactive) | – |
| CC(=NCCCNC1CCCCC1)C1=C(O)CC(C)(C)CC1=O | 10.2% (inactive) | – |
| O=C(NC1CCCc2ccccc21)C1CCN(c2c3c(nc4ncnn24)CCC3)CC1 (stereo unspecified) | -6.95% (inactive) | – |

| Structure (SMILES) | inhibition | inhibition [1] [%] |
| --- | --- | --- |
| O=C(O)C(Cc1ccc(O)cc1)N1C(=O)c2c(Cl)c(Cl)c(Cl)c(Cl)c2C1=O (stereo unspecified) | 16.9% (inactive) | – |
| O=C(O)C(Cc1ccccc1)N1C(=O)c2ccccc2C1=O (stereo unspecified) | -1.57% (inactive) | – |
| O=C(O)C(Cc1ccccc1)N1C(=O)CCC1=O (stereo unspecified) | -3.06% (inactive) | – |
| O=C(O)C(Cc1ccccc1)N1C(=O)c2cccc3cccc(c23)C1=O (stereo unspecified) | -2.21% (inactive) | – |
| Cc1cccc(C)c1NC(=O)C(c1ccc([N+](=O)[O-])cc1)N1CCCCC1 (stereo unspecified) | -3.23% (inactive) | – |
| Cc1onc(-c2ccccc2Cl)c1C(=O)Nc1ccc(-c2nnc3n2CCCCC3)cc1 | 9.09% (inactive) | – |
| O=C(CNC(=O)c1cccs1)Nc1ccncc1 | 1.47% (inactive) | – |
| Cc1cc(C(C)(C)C)oc1C(=O)N(CC(=O)NC1CCCC1)c1cccc(C(F)(F)F)c1 | -5.56% (inactive) | – |
| Cc1[nH][nH]c(=O)c1C(c1cc(Br)ccc1O)c1c(C)[nH][nH]c1=O | 0% (inactive) | – |
| CCOC(=O)c1[nH]c2ccccc2c1NC(C)=O | 1.39% (inactive) | – |
| CCc1c(C(=O)O)[nH]c2ccc(Br)cc12 | 7.42% (inactive) | – |
| O=C(CC(c1ccccc1)c1cc(Br)ccc1O)N1CCCC1 (stereo unspecified) | -0.78% (inactive) | – |
| CCOc1ccccc1NC(=O)CSCC(=O)Nc1ccccc1 | 0% (inactive) | – |
| CCOC(=O)N1CCN(CC(O)COCC2=CCC3CC2C3(C)C)CC1 (stereo unspecified) | 6.09% (inactive) | – |
| C[C@@H](C(=O)Nc1ccc2ccccc2c1)[C@H]1C[C@]1(C)[C@H](NC(=O)OCc1ccccc1)c1ccccc1 | 4.76% (inactive) | – |
| CCOC(=O)N1CCN(S(=O)(=O)N2CCCC(C(=O)NCc3ccccc3Cl)C2)CC1 (stereo unspecified) | -6.21% (inactive) | – |
| CC(NC(=O)C1CCC1)c1ccc(Cl)cc1 (stereo unspecified) | -3.24% (inactive) | – |
| O=C1C2C3C=CC(C4CC34)C2C(=O)N1/N=C/c1ccc(-c2ccc(Cl)cc2[N+](=O)[O-])o1 (stereo unspecified) | 0% (inactive) | – |
| Cc1ccc(-c2ccc(/C=N/N3C(=O)C4C5C=CC(CC5)C4C3=O)o2)c([N+](=O)[O-])c1 (stereo unspecified) | 4.83% (inactive) | – |
| COCc1cc(C)nc(N/N=C/c2ccc(-c3ccc(Cl)cc3[N+](=O)[O-])o2)c1C#N | 0.9% (inactive) | – |
| Cc1ccc(-c2ccc(/C=N/N3C(=O)C4C5C=CC(C6CC56)C4C3=O)o2)c([N+](=O)[O-])c1 (stereo unspecified) | -2.05% (inactive) | – |
| Cc1nc2ccccn2c1C(=O)N/N=C/c1ccccc1Cl | 0.65% (inactive) | – |
